Results filed as inconclusive are left out. The source made the active and inactive calls. The call rests on the fitted dose curve; in most records, active means well fitted curve in the direction sought with a large enough effect; inconclusive means small, poorly fitted or top-dose-only effect, or another doubt; inactive means no such curve, though single readings can be large; an effect the other way counts as inactive or inconclusive. Where a SMILES comes first, the peptide text is derived from it.
Assays:
UISO = experiment: qHTS assay to identify novel small-molecules to repurpose for Merkel cell carcinoma treatment (AID 1296009); settings: MCC and control cell lines, CellTiter-Glo viability, 72 h; series mostly up to 46 µM; further: nearly all actives have a fitted effect of over 60% in size
In short: (§1)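 Cell viability, measured as CellTiter-Glo luminescence, was normalized between DMSO and no-cell wells. The cells had been exposed to 8- or 11-point compound dilutions for 72 hr at 37 degree celsius.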

WaGa = experiment: as above; settings: MCC and control cell lines, CellTiter-Glo viability, 72 h; series mostly up to 46 µM
In short: as §1

C33A = experiment: Primary qHTS to identify gynecologic anti-cancer compounds using libraries of approved drugs and bioactive compounds (AID 1345084); settings: Gynecologic cancer cell panel viability, ATPlite luminescence, 48 h; series mostly up to 57.5 µM; further: nearly all actives have a fitted effect of over 55% in size
In short: (§2)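 Cell viability after 48 h drug treatment, ATPlite luminescence readout; five doses.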

CAOV3 = experiment: as above; settings: Gynecologic cancer cell panel viability, ATPlite luminescence, 48 h; series mostly up to 57.5 µM
In short: as §2

CASKI = experiment: as above; settings: Gynecologic cancer cell panel viability, ATPlite luminescence, 48 h; series mostly up to 57.5 µM
In short: as §2

Es-2 = experiment: as above; settings: Gynecologic cancer cell panel viability, ATPlite luminescence, 48 h; series mostly up to 57.5 µM
In short: as §2

HeLa = experiment: as above; settings: Gynecologic cancer cell panel viability, ATPlite luminescence, 48 h; series mostly up to 57.5 µM
In short: as §2

Hek293T = experiment: as above; settings: Gynecologic cancer cell panel viability, ATPlite luminescence, 48 h, control line for the selectivity index; series mostly up to 57.5 µM
In short: as §2

JEG-3 = experiment: as above; settings: Gynecologic cancer cell panel viability, ATPlite luminescence, 48 h; series mostly up to 57.5 µM
In short: as §2

Measured: Potency

NC(=O)NC1N=C([O][Al])NC1=O (configuration not stated)
inactive: UISO | WaGa | C33A | CAOV3 | CASKI | Es-2 | HeLa | Hek293T | JEG-3

CCCCCCCCCCCCCCCCCCN(C)C
inactive: UISO | WaGa | C33A | CAOV3 | CASKI | Es-2 | HeLa | Hek293T | JEG-3

CCCCOCCOC(=O)c1cccnc1
inactive: UISO | WaGa | C33A | CAOV3 | CASKI | Es-2 | HeLa | Hek293T | JEG-3

COc1cc2c(cc1OC)CN(C(=O)[C@H](C)N[C@@H](CCc1ccccc1)C(=O)O)[C@H](C(=O)O)C2
inactive: UISO | WaGa | C33A | CAOV3 | CASKI | Es-2 | HeLa | Hek293T | JEG-3

CC(=O)O[C@@H]1C(=O)O[C@@H]2[C@H]1OC(=O)[C@@H]2OC(C)=O
inactive: UISO | WaGa | C33A | CAOV3 | CASKI | Es-2 | HeLa | Hek293T | JEG-3

CC1(C)O[C@@H]2C[C@H]3[C@@H]4CCC5=CC(=O)C=C[C@]5(C)[C@@]4(F)[C@@H](O)C[C@]3(C)[C@]2(C(=O)CO)O1
inactive: UISO | WaGa | C33A | CAOV3 | CASKI | Es-2 | HeLa | Hek293T | JEG-3

CC(C)(C)c1cc(C=O)cc(C(C)(C)C)c1O
inactive: UISO | WaGa | C33A | CAOV3 | CASKI | Es-2 | HeLa | Hek293T | JEG-3

COc1cc(NS(=O)(=O)c2ccc(N)cc2)nc(C)n1
inactive: UISO | WaGa | C33A | CAOV3 | CASKI | Es-2 | HeLa | Hek293T | JEG-3

CN1[C@@H]2CC[C@H]1CC(NC(=O)n1c(=O)[nH]c3ccccc31)C2 (some centres not stated)
inactive: UISO | WaGa | C33A | CAOV3 | CASKI | Es-2 | HeLa | Hek293T | JEG-3

O=C1c2ccccc2CCc2ccccc21
inactive: UISO | WaGa | C33A | CAOV3 | CASKI | Es-2 | HeLa | Hek293T | JEG-3

CCOC(=O)NNc1nncc2ccccc12
inactive: UISO | WaGa | C33A | CAOV3 | CASKI | Es-2 | HeLa | Hek293T | JEG-3

CCOc1ccc(NS(=O)(=O)c2ccc(N)cc2)nn1
inactive: UISO | WaGa | C33A | CAOV3 | CASKI | Es-2 | HeLa | Hek293T | JEG-3

Nc1ccc([N+](=O)[O-])c(C(F)(F)F)c1
inactive: UISO | WaGa | C33A | CAOV3 | CASKI | Es-2 | HeLa | Hek293T | JEG-3

CC1c2ccccc2CN1NC(=O)c1ccc(Cl)c(S(N)(=O)=O)c1 (configuration not stated)
inactive: UISO | WaGa | C33A | CAOV3 | CASKI | Es-2 | HeLa | Hek293T | JEG-3

Nc1c(I)cc(I)c(C(=O)N(CCC(=O)O)c2ccccc2)c1I
inactive: UISO | WaGa | C33A | CAOV3 | CASKI | Es-2 | HeLa | Hek293T | JEG-3

CC(=O)N[C@@H](CO)C(=O)N[C@@H](CC(=O)O)C(=O)N[C@@H](CCCCN)C(=O)N1CCC[C@H]1C(=O)O (Ac-SDKP-OH)
inactive: UISO | WaGa | C33A | CAOV3 | CASKI | Es-2 | HeLa | Hek293T | JEG-3

C/C=C(/C(=C/C)c1ccc(OC(C)=O)cc1)c1ccc(OC(C)=O)cc1
inactive: UISO | WaGa | C33A | CAOV3 | CASKI | Es-2 | HeLa | Hek293T | JEG-3

OC1(c2ccc(Cl)cc2)CCNCC1
inactive: UISO | WaGa | C33A | CAOV3 | CASKI | Es-2 | HeLa | Hek293T | JEG-3

Oc1ccccc1-c1nnco1
inactive: UISO | WaGa | C33A | CAOV3 | CASKI | Es-2 | HeLa | Hek293T | JEG-3

O=C(O)CCCC[C@@H]1SC[C@@H]2NC(=O)N[C@@H]21
inactive: UISO | WaGa | C33A | CAOV3 | CASKI | Es-2 | HeLa | Hek293T | JEG-3

CN1Cc2cc(C(=O)N3CCC(C4CCNCC4)CC3)ccc2NC(CC(=O)O)C1=O (configuration not stated)
inactive: UISO | WaGa | C33A | CAOV3 | CASKI | Es-2 | HeLa | Hek293T | JEG-3

CC(=O)N(c1onc(C)c1C)S(=O)(=O)c1ccc(N)cc1
inactive: UISO | WaGa | C33A | CAOV3 | CASKI | Es-2 | HeLa | Hek293T | JEG-3

Fc1ccc(C(c2ccc(F)cc2)N2CCNCC2)cc1
inactive: UISO | WaGa | C33A | CAOV3 | CASKI | Es-2 | HeLa | Hek293T | JEG-3
